The values below come from the supplement of paper PMC13380429.

The experiment relates to Vero E6 infected with SARS-CoV-2. Kind of experiment: SARS-CoV-2 infection rate relative to infected DMSO; higher = more infection, active = 60 or less. The conditions noted are these: 24 h.
For `CCCCc1nc(C)c(CC(=S)N(C)C)c(=O)n1Cc1ccc(-c2ccccc2-c2nnn[nH]2)cc1` [fimasartan] (10 µM), the SARS-CoV-2 infection rate is 112% (inactive).

Regarding `c1ccc2sc(SNC3CCCCC3)nc2c1` [N-cyclohexyl-2-benzothiazolesulfenamide] (10 µM), the SARS-CoV-2 infection rate is 106% (inactive).

`Nc1ncnc2[nH]nc(Nc3ccc(F)cc3)c12` (0.833333 µM): the SARS-CoV-2 infection rate was 95.5% (inactive).

In the case of `COc1cc2c(=O)c(-c3ccc(O)cc3)coc2cc1O` [glycitein] (10 µM), the SARS-CoV-2 infection rate is 110% (inactive).

With `CCCCCCCCCCCCCCCCCCCCCCCCC(=O)O` [pentacosanoic-acid] (10 µM), the SARS-CoV-2 infection rate is 96% (inactive).

Regarding `Fc1ccc(C(c2ccccc2)(c2ccccc2F)n2ccnc2)cc1` (stereo not given) [flutrimazole] (10 µM), the SARS-CoV-2 infection rate is 108% (inactive).

Take `c1ccc(-c2n[nH]c3c2oc2ccccc23)cc1` (10 µM): the SARS-CoV-2 infection rate was 98.5% (inactive).

On to `O=C(O)/C=C(/CC(=O)O)C(=O)O` [cis-aconitic-acid] (10 µM), for which the SARS-CoV-2 infection rate is 110% (inactive).

As to `O=C(NC1CCN(CCCCC2(C(=O)NCC(F)(F)F)c3ccccc3-c3ccccc32)CC1)c1ccccc1-c1ccc(C(F)(F)F)cc1` [lomitapide] (0.833333 µM), the SARS-CoV-2 infection rate is 87.5% (inactive).

As to `Cc1cc(C)n(-c2cccc([C@H](CC(=O)O)CN3CC[C@@H](CCc4ccc5c(n4)NCCC5)C3)c2)n1` [integrin-antagonist-1] (10 µM), the SARS-CoV-2 infection rate is 111% (inactive).
